Shown are actives, neighbours in structure and some others; about 18% of the full set was active somewhere.
IL-1B inflam inh: inhibitors of inflammasome signaling (IL-1 beta secretion); AID 743279; activity change, % at 57.5 µM; actives 4.7% (n = 360,000); THP-1 LPS/ATP IL-1B secretion, AlphaLISA, 16 h; hits give low values; in the data active means activity change below about -50%; inconclusive means mostly about -30% to -49%
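THP-1 cells pretreated 1 hr with compounds (up to 57.5 uM final), then stimulated with LPS (250 ng/mL final) plus ATP (1.25 mM final); secreted IL-1B measured by AlphaLISA after 16 hr, decreased signal indicating inhibition.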
TDP1 cell CPT: growth inhibition of DT40 Tdp1-/-;hTDP1 cells with camptothecin (screen for TDP1 inhibitors); AID 686979; chicken DT40 Tdp1-/-;hTDP1 cells + 20 nM CPT, ATP luminescence, 48 h; Potency, µM (highest dose often 46.2 µM), inactives show at the top dose activity change, negative = growth inhibition, actives largely listed as inhibitors; actives 12% (n = 420,000); further: potency means the concentration at half of the fitted maximal effect; nearly all actives have a fitted effect of over 55% in size
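Cell growth measured by CellTiter-Glo luminescence after a minimum 48 h, 37 C compound exposure with 20 nM CPT in Tdp1-knockout DT40 cells stably expressing hTDP1, seeded 400/well; qHTS titration format.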
RORg inh: inhibitors of mouse ROR gamma transcriptional activity | P51450 | Drosophila S2 Gal4-RORgamma UAS-luciferase reporter, 20 h | Potency, µM (top dose mostly 53.6 µM), for inactives: at the top dose activity change, negative = inhibition, hits mostly inhibitors | actives 5.4% (n = 310,000); further: potency means the concentration at half of the fitted maximal effect; nearly all actives have a fitted effect of over 60% in size
Target sequence (P51450 whole entry, looked up, the tested form may be a part): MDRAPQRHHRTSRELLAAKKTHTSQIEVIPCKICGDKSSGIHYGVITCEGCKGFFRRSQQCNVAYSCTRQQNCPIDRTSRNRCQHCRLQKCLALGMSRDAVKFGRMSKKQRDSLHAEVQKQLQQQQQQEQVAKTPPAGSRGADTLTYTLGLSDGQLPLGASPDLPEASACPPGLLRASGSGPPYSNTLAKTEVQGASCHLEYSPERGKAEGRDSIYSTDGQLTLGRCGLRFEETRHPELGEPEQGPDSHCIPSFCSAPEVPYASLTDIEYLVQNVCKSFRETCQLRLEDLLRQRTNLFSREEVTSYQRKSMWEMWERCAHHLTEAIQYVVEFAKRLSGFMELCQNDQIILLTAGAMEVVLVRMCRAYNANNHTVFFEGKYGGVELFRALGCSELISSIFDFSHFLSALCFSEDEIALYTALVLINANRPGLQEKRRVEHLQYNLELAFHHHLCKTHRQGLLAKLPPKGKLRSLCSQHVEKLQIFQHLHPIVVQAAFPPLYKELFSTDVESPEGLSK
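Read-out: Photinus luciferase luminescence; inhibitors lower reporter signal. Insect Schneider cells with Gal4-ROR gamma fusion under metallothionein promoter, UAS reporter; 700 uM final copper sulfate induction, 20 hr, ambient temperature.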
LDHA inh: LDHA (human) enzyme inhibition. activity change, % (values are at about 110 or 230 µM). purified LDHA, NADH/diaphorase-resazurin fluorescence; hits give low values. actives 0.15% (n = 480,000). P00338. AID 1347041; in the data active means activity change below about -30%; inconclusive means mostly about -25% to -30%;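 further: plate controls were DMSO wells for no effect and wells without enzyme for full effect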
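LDH5 2 nM; NADH 0.06 mM, pyruvate 0.2 mM; 200 mM Tris pH 7.4, EDTA, Tween-20; 5 min RT. Detection: diaphorase 0.133 mg/mL + resazurin 37 µM, fluorescence ex540/em590 at 0 and 20 min; normalized to enzyme-free and DMSO wells.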
TDP1 cell noCPT: qHTS for Inhibitors of human tyrosyl-DNA phosphodiesterase 1 (TDP1): qHTS in cells in absence of CPT; DT40 Tdp1-/- hTDP1 cells, no CPT, ATP luminescence, 48 h; Potency, µM (series often up to 46.2 µM), without a hit: top-dose activity change, negative = growth inhibition, hits mostly inhibitors; actives 15% (n = 420,000); further: potency means the concentration at half of the fitted maximal effect; nearly all actives have a fitted effect of over 55% in size
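Camptothecin absent (DMSO only). Human TDP1-complemented DT40 knockout cells, 400 cells/well, 37 °C for minimum 48 hr; ATP measured via CellTiter-Glo, 30 min dark incubation, luminescence.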
Gal4-VP16 FLuc: counter-screen for ROR gamma inhibitors: Gal4-VP16 reporter | Drosophila S2 Gal4-VP16 UAS-luciferase, luminescence, 20 h | Potency, µM (highest dose often 53.6 µM), inactives show at the highest dose activity, negative = inhibition, hits mostly inhibitors | actives 3.5% (n = 310,000) | AID 2546;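 further: Gal4-VP16 expression switched on by copper sulfate through the metallothionein promoter; potency means the concentration at half of the fitted maximal effect; nearly all actives have a fitted effect of over 50% in size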
An asterisk follows results filed as active; [ ] = another dose, or the depositor's remark. Unless noted, the call rests on the fitted dose curve; in most records, active means well fitted curve in the direction sought with a large enough effect; inconclusive means small, poorly fitted or top-dose-only effect, or another doubt; inactive means no such curve, though single readings can be large; an effect the other way counts as inactive or inconclusive. Unless noted, on the % scale 0 is the no-effect control and ±100 the full control effect.

Screening Cc1c(C)n(Cc2ccccc2)c2ccc(C(=O)OCCN(C)C)cc12 returned IL-1B inflam inh -26, TDP1 cell CPT inconclusive, RORg inh inconclusive, LDHA inh 2, TDP1 cell noCPT 12µM* and Gal4-VP16 FLuc -7%.
Screening CCOc1ccc(C(=O)Nc2cc(NC(=O)c3ccc(OCC)c(Cl)c3)cc(C(=O)O)c2)cc1Cl returned IL-1B inflam inh 22, TDP1 cell CPT 2.1µM*, RORg inh 27%, LDHA inh 1, TDP1 cell noCPT -17% and Gal4-VP16 FLuc 2%[10 µM].
COc1ccc(NC(=O)c2cc(SC)ccc2Cl)cc1 was read as IL-1B inflam inh inconclusive, TDP1 cell CPT 23µM*, RORg inh 31%, LDHA inh 2, TDP1 cell noCPT inconclusive and Gal4-VP16 FLuc inconclusive.
`O=C(Nc1nnc(S(=O)(=O)N2CCc3ccccc32)s1)c1cccc(Cl)c1` gave TDP1 cell CPT 21µM*, LDHA inh -8 and TDP1 cell noCPT 21µM*.
For CCC(C)c1ccc(NC(=O)c2[nH]c(C)c(C(C)=O)c2C)cc1 (stereo not drawn) the results were IL-1B inflam inh -15, TDP1 cell CPT inconclusive, RORg inh inconclusive, LDHA inh 3, TDP1 cell noCPT inconclusive and Gal4-VP16 FLuc inconclusive.
Screening O=c1cc(-c2ccccc2)c2ccc(O)cc2o1 returned IL-1B inflam inh -60*, TDP1 cell CPT -16%, LDHA inh -2 and TDP1 cell noCPT inconclusive.
For CCN(C(=O)Cn1c(=O)oc2cc(S(=O)(=O)N3CCCC3)ccc21)c1cccc(C)c1 the results were TDP1 cell CPT inconclusive, LDHA inh 0 and TDP1 cell noCPT inconclusive.
`Cc1c(NC(=O)c2c(Cl)cnn2C)cnn1C` gave LDHA inh -4.
`O=c1oc2ccccc2c(NCc2ccccc2)c1NS(=O)(=O)c1cccc(F)c1` gave LDHA inh -10.
`CCOc1ccc2c(c1)NC(c1cccs1)=NC(c1ccc(F)cc1)=N2` gave TDP1 cell CPT 23µM*, LDHA inh 6 and TDP1 cell noCPT inconclusive.
`COc1ccc(N2CCN(c3ncnc4c3cnn4-c3ccc(C)c(Cl)c3)CC2)cc1` gave TDP1 cell CPT -11%, LDHA inh -4 and TDP1 cell noCPT -12%.
CCCCCNCc1ccc(Cl)cc1 was read as IL-1B inflam inh 6, TDP1 cell CPT 17%, RORg inh 1%, LDHA inh -2, TDP1 cell noCPT -13% and Gal4-VP16 FLuc 6%.
Cc1ccc2nc(-c3cccnc3)cc(C(=O)NCc3cccs3)c2c1 was read as LDHA inh -6.
`CCN(CC)c1ccc(S(=O)(=O)N2CCOCC2)cc1NC(=O)CN1CCc2ccccc2C1` gave IL-1B inflam inh -110*, TDP1 cell CPT 4.6µM*, RORg inh 3.2µM*, LDHA inh -1, TDP1 cell noCPT 7.3µM* and Gal4-VP16 FLuc -17%[10 µM].
For Cc1cc(C(=O)Cn2nc(C(=O)O)c3ccccc3c2=O)c(C)n1CCc1ccc(Cl)cc1 the results were IL-1B inflam inh -26, TDP1 cell CPT 21µM*, RORg inh -2%, LDHA inh 3, TDP1 cell noCPT inconclusive and Gal4-VP16 FLuc -16%.
COc1ccc(NC(=O)NC(C)c2c(-n3cccc3)sc3c2CCN(C)C3)c(OC)c1 (stereo not drawn) was read as TDP1 cell CPT inconclusive, LDHA inh -12 and TDP1 cell noCPT 23µM*.
For O=C(NCc1cccs1)c1ccc2c(c1)sc1nc(-c3ccc(F)cc3)cn12 the results were TDP1 cell CPT -20%, LDHA inh 0 and TDP1 cell noCPT inconclusive.
Screening CCCS(=O)(=O)Nc1ccc(N2CCCCC2)c(S(=O)(=O)Nc2ccccc2OC)c1 returned IL-1B inflam inh -6, TDP1 cell CPT inconclusive, LDHA inh -3 and TDP1 cell noCPT 16µM*.
Screening COc1cc(/C=C2\SC(=Nc3ccccc3)N(Cc3ccco3)C2=O)ccc1OC(C)C(=O)O (stereo not drawn) returned IL-1B inflam inh 0, TDP1 cell CPT 7%, RORg inh 7%, LDHA inh -15, TDP1 cell noCPT -17% and Gal4-VP16 FLuc -20%.
COc1ccc(Nc2nc(CSc3nnc4n3CCCCC4)cs2)cc1 was read as LDHA inh 6.
Screening CCC(CO)Nc1ncc2cc3ccccc3nc2c1C#N (stereo not drawn) returned LDHA inh -7.
`COc1cccc(Nc2nc3ccc(C(=O)c4ccccc4)cc3n3c(C)nnc23)c1` gave TDP1 cell CPT 12µM*, LDHA inh 2 and TDP1 cell noCPT inconclusive.
Screening COC(=O)c1nc2n(n1)C(c1cccc(Br)c1)C(C(=O)Nc1ccc(C)cc1C)=C(C)N2 (stereo not drawn) returned LDHA inh -1.
Cc1ccccc1C(=O)Nc1ccc2c(c1)CCCN2C(=O)c1cccs1 was read as IL-1B inflam inh inconclusive, TDP1 cell CPT 18µM*, RORg inh inconclusive, LDHA inh -7, TDP1 cell noCPT inconclusive and Gal4-VP16 FLuc 1%.
CCOC(=O)c1ccccc1NC(=O)Cn1c(=O)n(-c2ccc(CC)cc2)c(=O)c2c(C)c(C(=O)N(C)C)sc21 was read as TDP1 cell CPT 8.2µM*, LDHA inh -3 and TDP1 cell noCPT 12µM*.
Screening O=C1CN(C(=O)CSc2nnnn2-c2ccc(Cl)cc2)c2ccccc2N1 returned IL-1B inflam inh -11, TDP1 cell CPT -12%, RORg inh 3.5µM*, LDHA inh -2, TDP1 cell noCPT -27% and Gal4-VP16 FLuc -3%.
For Cc1sc(NC(=O)c2cccc([N+](=O)[O-])c2)c(C(N)=O)c1-c1ccc(C(C)(C)C)cc1 the results were IL-1B inflam inh -17, TDP1 cell CPT inconclusive, RORg inh 32%, LDHA inh 0, TDP1 cell noCPT 21µM* and Gal4-VP16 FLuc 20%.
COCCN(CCOC)S(=O)(=O)c1ccc(C(=O)Nc2nnc(COC)o2)cc1 was read as IL-1B inflam inh 3, TDP1 cell CPT -11%, RORg inh inconclusive, LDHA inh -1, TDP1 cell noCPT 12% and Gal4-VP16 FLuc -7%.

From PubChem BioAssay
